Reference: ChEMBL document CHEMBL1157539, “Thousands of chemical starting points for antimalarial lead identification” (Nature, 2010)
Several values for one entry are separate records, joined by “and”; a condition that tells them apart may be missing. Identical values can stand only once.

What follows are compounds tested on Plasmodium falciparum (assay: GSK_TCMDC: Inhibition of Plasmodium falciparum Dd2 in whole red blood cells, using parasite LDH activity as an index of growth. Test compounds present at 2uM).
Assay type: functional

Row | SMILES | Inhibition [%]
1 | CC(Cc1ccc(S(=O)(=O)N(C(C)C)C(C)C)cc1)NCC(O)c1cccc(C(F)(F)F)c1.Cl (stereo unspecified) | 93
2 | CC[C@H]1CN2CC[C@@H]1C[C@H]2[C@H](O)c1cc(N2CCC(C)CC2)nc2ccc(OC)cc12 | 98
3 | Cc1cc(N)nc2cc(CNCCc3ccccc3Br)ccc12.Cl | 93
4 | Cc1ccc(CC(C)NCC(O)c2cccc(Cl)c2)cc1F.Cl (stereo unspecified) | 88
5 | C/C=C1\CN2CC[C@H]1C[C@H]2[C@H](O)c1ccnc2ccc(OC)cc12 | 45
6 | O=C(NCc1ccccc1)c1nn(CCCN2CCC3(CC2)C(=O)NCN3c2ccccc2)cc1-c1ccc(Cl)c(Cl)c1 | 21
7 | CCOc1ccc2nccc([C@@H](O)[C@@H]3C[C@@H]4CCN3C[C@@H]4CC)c2c1.Cl [ETHYLHYDROCUPREINE HYDROCHLORIDE] | 99
8 | CCCCCC(C)C(C)c1cc(O)c2c(c1)OC1(C(C)C)CC(O)C(C)C2C1 (stereo unspecified) | 87
9 | C=C[C@H]1CN2CC[C@H]1C[C@H]2[C@H](O)c1ccnc2ccccc12 [CINCHONIDINE] | 3
10 | CC(C)CNCc1cccc(-c2ccc(CN(C(=O)Nc3ccccc3)C3CCN(Cc4ccccc4)CC3)cc2)c1.O=C(O)C(F)(F)F | 61
11 | CC(=O)N(Cc1ccccc1-c1cccc(CNCc2ccc3c(c2)OCO3)c1)C1CCN(Cc2ccccc2)CC1.O=C(O)C(F)(F)F | 44
12 | Oc1ccc(Cl)cc1CN1CCC(CCOC(c2ccccc2)c2ccc(Cl)cc2)CC1 (stereo unspecified) | 100
13 | CCN1CCC2(c3cccc(OC)c3)Cc3nc4ccccc4c(-c4ccccc4)c3CC2C1 (stereo unspecified) | 98
14 | CS(=O)(=O)Nc1ccc2[nH]cc(C3CCN(CC4CCC(NC(=O)/C=C/c5ccc(Cl)c(Cl)c5)CC4)CC3)c2c1 (stereo unspecified) | 86
15 | COC(=O)c1ccc(CC(C)NCC(O)c2ccc3ccc4ccccc4c3c2)cc1.O=C(O)/C=C/C(=O)O (stereo unspecified) | 97
16 | Oc1ccc(Cl)cc1CN1CCC(CCOC(c2ccccc2)c2ccccc2)CC1 | 99
17 | O=C(/C=C/C=C/c1ccccc1)NC1CCC(CN2CCC(c3c[nH]c4ccccc34)CC2)CC1 (stereo unspecified) | 66
18 | CCCN(CCC)CCOC(=O)C(OCC)(c1ccccc1)c1ccccc1 | 0
19 | Cc1[nH]c2ccccc2c1C1=CCN(CC2CC2C(=O)c2ccccc2)CC1 (stereo unspecified) | 88
20 | Cc1[nH]c2cc(Cl)ccc2c1C1=CCN(CCCCC2(C)C(=O)Nc3c(F)cccc32)CC1 (stereo unspecified) | 74
21 | Cc1ccc(CC(C)NCC(O)c2cccc([N+](=O)[O-])c2)cc1 (stereo unspecified) | 85
22 | CN1CCN(c2ccc3[nH]c(-c4ccc5[nH]c(-c6ccc(O)cc6)nc5c4)nc3c2)CC1.Cl.O | 100
23 | CO/C=C(/C(=O)OC)c1ccccc1Oc1cc(Oc2ccccc2C#N)ncn1 [AZOXYSTROBIN] | 98
24 | CC(C)CNCc1cccc(-c2cccc(CN(C(=O)c3cccs3)C3CCN(Cc4ccccc4)CC3)c2)c1.O=C(O)C(F)(F)F | 36
25 | Br.COC(=O)c1ccc(CC(C)NCC(O)c2cccc(OC(F)(F)F)c2)cc1 (stereo unspecified) | 67
26 | N#Cc1ccc(N(CC(=O)NCCc2ccc(F)cc2)CC2CC2)c2ccccc12.O=C(O)C(F)(F)F | 23
27 | Cc1ccc(CC(C)NCC(O)c2cccc(C(F)(F)F)c2)c(C)c1.Cl (stereo unspecified) | 99

Each compound was assayed on HepG2 (assay: GSK_TCMDC: Percent inhibition of human HepG2 cell line. Test compounds present at 10uM.).
Assay type: functional

Row | SMILES | Inhibition
28 | NC(=O)c1ccc2[nH]cc(C3CCN(CC4CCC(NC(=O)/C=C/c5ccc(Cl)c(Cl)c5)CC4)CC3)c2c1 (stereo unspecified) | 0% and 11%
29 | CCC(C)CN1CCC(N(C)c2cc(NC(=O)c3cccc(C)c3)ccn2)CC1.O=C(O)C(F)(F)F (stereo unspecified) | 1%
30 | Cc1[nH]c2ccc(O)cc2c1C1CCN(CC2CCC(NC(=O)/C=C/c3ccc(Cl)c(Cl)c3)CC2)CC1 (stereo unspecified) | 19%
31 | CC[C@H]1CN2CC[C@H]1C[C@H]2[C@H](O)c1cc(-c2ccc(C)cc2)nc2ccc(OC)cc12.Cl | 22%
32 | CC(Cc1ccc(OCCCCOc2ccccc2)cc1)NCCc1ccccc1Cl (stereo unspecified) | 100%
33 | CC(C)CNCc1ccc(-c2cccc(CN(C(=O)Nc3ccccc3)C3CCN(Cc4ccccc4)CC3)c2)cc1.O=C(O)C(F)(F)F | 48%
34 | COc1ccc(CN2CCN(CCOC(c3ccccc3)c3ccccc3)CC2)c(O)c1 | 19%
35 | Cc1cc(-c2ncc[nH]2)ccc1-c1ccc(C(=O)N2CCc3cc4c(cc32)C2(CCN(C)CC2)CO4)cc1.Cl | 32%
36 | O=C(/C=C/c1c(Cl)cccc1Cl)NC1CCC(CN2CCC(c3c[nH]c4ccccc34)CC2)CC1 (stereo unspecified) | 54% and 39%
37 | Cc1cc(N(C)C2CCN(C)CC2)nc(Nc2ccc(Cl)cc2)n1 | 15%
38 | O=C(/C=C/c1ccccc1Cl)NC1CCC(CN2CCC(c3c[nH]c4ccccc34)CC2)CC1 (stereo unspecified) | 33% and 41%
39 | C=C[C@H]1CN2CC[C@H]1C[C@H]2[C@H](O)c1cc(/C=C/c2ccc(F)cc2)nc2ccc(OC)cc12.Cl | 25%
40 | CC(Cc1ccc(S(=O)(=O)N(C(C)C)C(C)C)cc1)NCC(O)c1cccc(C(F)(F)F)c1.Cl (stereo unspecified) | 21%
41 | CC[C@H]1CN2CC[C@@H]1C[C@H]2[C@H](O)c1cc(N2CCC(C)CC2)nc2ccc(OC)cc12 | 16%
42 | Cc1cc(N)nc2cc(CNCCc3ccccc3Br)ccc12.Cl | 47%
43 | Cc1ccc(CC(C)NCC(O)c2cccc(Cl)c2)cc1F.Cl (stereo unspecified) | 1%
44 | C/C=C1\CN2CC[C@H]1C[C@H]2[C@H](O)c1ccnc2ccc(OC)cc12 | 0%
45 | O=C(NCc1ccccc1)c1nn(CCCN2CCC3(CC2)C(=O)NCN3c2ccccc2)cc1-c1ccc(Cl)c(Cl)c1 | 6%
46 | CCOc1ccc2nccc([C@@H](O)[C@@H]3C[C@@H]4CCN3C[C@@H]4CC)c2c1.Cl [ETHYLHYDROCUPREINE HYDROCHLORIDE] | 24%
47 | CCCCCC(C)C(C)c1cc(O)c2c(c1)OC1(C(C)C)CC(O)C(C)C2C1 (stereo unspecified) | 1%

Row | SMILES | Inhibition
48 | C=C[C@H]1CN2CC[C@H]1C[C@H]2[C@H](O)c1ccnc2ccccc12 [CINCHONIDINE] | 9%
49 | CC(C)CNCc1cccc(-c2ccc(CN(C(=O)Nc3ccccc3)C3CCN(Cc4ccccc4)CC3)cc2)c1.O=C(O)C(F)(F)F | 41%
50 | CC(=O)N(Cc1ccccc1-c1cccc(CNCc2ccc3c(c2)OCO3)c1)C1CCN(Cc2ccccc2)CC1.O=C(O)C(F)(F)F | 17%
51 | Oc1ccc(Cl)cc1CN1CCC(CCOC(c2ccccc2)c2ccc(Cl)cc2)CC1 (stereo unspecified) | 32%
52 | CCN1CCC2(c3cccc(OC)c3)Cc3nc4ccccc4c(-c4ccccc4)c3CC2C1 (stereo unspecified) | 0%
53 | CS(=O)(=O)Nc1ccc2[nH]cc(C3CCN(CC4CCC(NC(=O)/C=C/c5ccc(Cl)c(Cl)c5)CC4)CC3)c2c1 (stereo unspecified) | 22%
54 | COC(=O)c1ccc(CC(C)NCC(O)c2ccc3ccc4ccccc4c3c2)cc1.O=C(O)/C=C/C(=O)O (stereo unspecified) | 21%
55 | Oc1ccc(Cl)cc1CN1CCC(CCOC(c2ccccc2)c2ccccc2)CC1 | 14%
56 | O=C(/C=C/C=C/c1ccccc1)NC1CCC(CN2CCC(c3c[nH]c4ccccc34)CC2)CC1 (stereo unspecified) | 49%
57 | CCCN(CCC)CCOC(=O)C(OCC)(c1ccccc1)c1ccccc1 | 0%
58 | Cc1[nH]c2ccccc2c1C1=CCN(CC2CC2C(=O)c2ccccc2)CC1 (stereo unspecified) | 18%
59 | Cc1[nH]c2cc(Cl)ccc2c1C1=CCN(CCCCC2(C)C(=O)Nc3c(F)cccc32)CC1 (stereo unspecified) | 14%
60 | Cc1ccc(CC(C)NCC(O)c2cccc([N+](=O)[O-])c2)cc1 (stereo unspecified) | 0%
61 | CN1CCN(c2ccc3[nH]c(-c4ccc5[nH]c(-c6ccc(O)cc6)nc5c4)nc3c2)CC1.Cl.O | 0%
62 | CO/C=C(/C(=O)OC)c1ccccc1Oc1cc(Oc2ccccc2C#N)ncn1 [AZOXYSTROBIN] | 7%
63 | CC(C)CNCc1cccc(-c2cccc(CN(C(=O)c3cccs3)C3CCN(Cc4ccccc4)CC3)c2)c1.O=C(O)C(F)(F)F | 14%
64 | Br.COC(=O)c1ccc(CC(C)NCC(O)c2cccc(OC(F)(F)F)c2)cc1 (stereo unspecified) | 2%
65 | N#Cc1ccc(N(CC(=O)NCCc2ccc(F)cc2)CC2CC2)c2ccccc12.O=C(O)C(F)(F)F | 28%
66 | Cc1ccc(CC(C)NCC(O)c2cccc(C(F)(F)F)c2)c(C)c1.Cl (stereo unspecified) | 3%
